± gives the standard deviation of the averaged measurements. The full data set covers some 5,400 targets. This sample favours those with the largest changes.
Compound: Nc1nc2c(ncn2[C@@H]2O[C@H](COP(=O)(O)OP(=O)(O)OP(=O)(O)O)[C@@H](O)[C@H]2O)c(=O)[nH]1 [guanosine triphosphate]
Assay: NP40-soluble protein abundance relative to vehicle (solubility fold change) (ratio); higher = more soluble protein in presence of GTP
Method: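 Solubility proteome profiling in Jurkat crude lysate. Lysate was treated with Mg-GTP (0.1-10 mM) for 10 min at room temperature and 3 min at 37 °C, then solubilised with 0.8% NP40 and benzonase, followed by ultracentrifugation. Proteins were quantified by TMT10 LC-MS/MS; the value is the NP40-soluble abundance relative to the NP40-processed vehicle, from 3 independent experiments.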

UniProt Q13572, sequence (Q13572 whole entry): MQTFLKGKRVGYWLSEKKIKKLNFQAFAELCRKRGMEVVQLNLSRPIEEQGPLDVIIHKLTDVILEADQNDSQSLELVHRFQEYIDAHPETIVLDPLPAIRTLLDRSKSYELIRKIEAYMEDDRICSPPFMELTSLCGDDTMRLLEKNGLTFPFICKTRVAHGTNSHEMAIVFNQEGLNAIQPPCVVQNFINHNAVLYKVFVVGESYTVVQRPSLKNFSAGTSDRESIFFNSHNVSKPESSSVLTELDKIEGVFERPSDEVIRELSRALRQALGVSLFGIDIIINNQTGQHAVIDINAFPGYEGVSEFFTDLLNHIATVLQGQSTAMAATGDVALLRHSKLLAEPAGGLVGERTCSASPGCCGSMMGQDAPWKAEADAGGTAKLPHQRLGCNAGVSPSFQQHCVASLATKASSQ
UniProt Q8IXB1, sequence (Q8IXB1 whole entry): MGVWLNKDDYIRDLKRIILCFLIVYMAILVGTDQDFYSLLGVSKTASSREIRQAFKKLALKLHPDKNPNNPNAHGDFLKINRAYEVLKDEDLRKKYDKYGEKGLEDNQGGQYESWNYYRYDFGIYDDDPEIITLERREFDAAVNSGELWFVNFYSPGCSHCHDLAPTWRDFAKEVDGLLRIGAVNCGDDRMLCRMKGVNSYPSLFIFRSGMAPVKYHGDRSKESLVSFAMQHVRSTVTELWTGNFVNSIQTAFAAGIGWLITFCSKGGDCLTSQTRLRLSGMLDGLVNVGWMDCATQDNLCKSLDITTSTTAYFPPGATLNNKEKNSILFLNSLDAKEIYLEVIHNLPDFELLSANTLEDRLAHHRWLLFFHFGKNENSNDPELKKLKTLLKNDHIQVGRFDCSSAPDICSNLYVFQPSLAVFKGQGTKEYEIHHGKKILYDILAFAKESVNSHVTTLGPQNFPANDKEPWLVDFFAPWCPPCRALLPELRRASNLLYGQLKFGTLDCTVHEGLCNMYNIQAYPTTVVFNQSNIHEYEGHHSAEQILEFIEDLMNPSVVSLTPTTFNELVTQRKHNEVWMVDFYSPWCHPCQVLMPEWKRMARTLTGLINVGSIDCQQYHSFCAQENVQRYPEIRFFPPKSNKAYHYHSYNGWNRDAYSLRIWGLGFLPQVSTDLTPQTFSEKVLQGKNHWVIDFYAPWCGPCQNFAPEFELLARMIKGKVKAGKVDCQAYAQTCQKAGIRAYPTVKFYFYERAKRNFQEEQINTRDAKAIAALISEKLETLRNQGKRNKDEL
UniProt Q10471, sequence (Q10471 whole entry): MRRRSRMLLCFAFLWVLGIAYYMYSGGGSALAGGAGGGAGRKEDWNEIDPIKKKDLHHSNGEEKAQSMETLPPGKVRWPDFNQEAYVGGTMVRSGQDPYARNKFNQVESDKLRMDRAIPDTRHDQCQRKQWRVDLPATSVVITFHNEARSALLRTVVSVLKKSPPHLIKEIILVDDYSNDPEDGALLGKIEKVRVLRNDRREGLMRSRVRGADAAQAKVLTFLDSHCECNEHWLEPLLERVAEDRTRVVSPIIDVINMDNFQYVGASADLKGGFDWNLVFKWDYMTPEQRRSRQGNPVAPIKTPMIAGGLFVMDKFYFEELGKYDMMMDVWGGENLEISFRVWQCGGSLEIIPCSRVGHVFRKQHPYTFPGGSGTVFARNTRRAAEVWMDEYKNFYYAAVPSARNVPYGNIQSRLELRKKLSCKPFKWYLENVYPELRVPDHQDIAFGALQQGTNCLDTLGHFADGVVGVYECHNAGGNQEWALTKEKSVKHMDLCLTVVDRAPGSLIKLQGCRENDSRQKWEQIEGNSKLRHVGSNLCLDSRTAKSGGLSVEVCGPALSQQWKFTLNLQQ
UniProt Q86WR0, sequence (Q86WR0 whole entry): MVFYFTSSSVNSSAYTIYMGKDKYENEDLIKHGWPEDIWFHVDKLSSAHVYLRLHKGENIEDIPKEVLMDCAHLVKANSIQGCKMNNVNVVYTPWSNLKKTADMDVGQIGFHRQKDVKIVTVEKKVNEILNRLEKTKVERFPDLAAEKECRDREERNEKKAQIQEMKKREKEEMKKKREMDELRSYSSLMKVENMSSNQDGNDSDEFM
UniProt Q86U90, sequence (Q86U90 whole entry): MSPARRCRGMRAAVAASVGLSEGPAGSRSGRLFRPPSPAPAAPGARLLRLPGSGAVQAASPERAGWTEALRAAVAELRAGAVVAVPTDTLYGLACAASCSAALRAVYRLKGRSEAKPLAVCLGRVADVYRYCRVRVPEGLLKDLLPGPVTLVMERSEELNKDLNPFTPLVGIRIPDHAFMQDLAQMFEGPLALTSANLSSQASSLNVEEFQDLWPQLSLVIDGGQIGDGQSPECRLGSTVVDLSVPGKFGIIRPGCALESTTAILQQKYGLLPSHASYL

Work on ITPK1 (UniProt Q13572) yielded an NP40-soluble protein abundance (concentration: 0.1mM) of 0.997 ± 0.085, an NP40-soluble protein abundance (concentration: 0.5mM) of 0.965 ± 0.064 and an NP40-soluble protein abundance (concentration: 1mM) of 0.904 ± 0.095. The NP40-soluble protein abundance (concentration: 2mM) was 0.981 ± 0.077, the NP40-soluble protein abundance (concentration: 4mM) was 0.981 ± 0.15 and the NP40-soluble protein abundance (concentration: 6mM) was 0.943 ± 0.18. For the same target, the NP40-soluble protein abundance (concentration: 8mM) was 0.924 ± 0.13 and the NP40-soluble protein abundance (concentration: 10mM) was 0.953 ± 0.09.

Target UniProt Q8IXB1|Q8IXB1-2 has an NP40-soluble protein abundance (concentration: 0.1mM) of 1.17 ± 0.21, an NP40-soluble protein abundance (concentration: 0.5mM) of 1.06 ± 0.11 and an NP40-soluble protein abundance (concentration: 1mM) of 1.08 ± 0.1. The NP40-soluble protein abundance (concentration: 2mM) was 1.17 ± 0.15, the NP40-soluble protein abundance (concentration: 4mM) was 1.1 ± 0.11 and the NP40-soluble protein abundance (concentration: 6mM) was 1.11 ± 0.16. It also gave an NP40-soluble protein abundance (concentration: 8mM) of 1.1 ± 0.11 and an NP40-soluble protein abundance (concentration: 10mM) of 1.06 ± 0.084.

GALNT2 (UniProt Q10471) was tested, and the NP40-soluble protein abundance (concentration: 0.1mM) was 1.02 ± 0.025, the NP40-soluble protein abundance (concentration: 0.5mM) was 0.97 ± 0.021 and the NP40-soluble protein abundance (concentration: 1mM) was 0.9568 ± 0.0034. The NP40-soluble protein abundance (concentration: 2mM) was 0.917 ± 0.014, the NP40-soluble protein abundance (concentration: 4mM) was 0.928 ± 0.022 and the NP40-soluble protein abundance (concentration: 6mM) was 0.901 ± 0.012. For the same target, the NP40-soluble protein abundance (concentration: 8mM) was 0.927 ± 0.046 and the NP40-soluble protein abundance (concentration: 10mM) was 0.861 ± 0.052.

Target YRDC (UniProt Q86U90) has an NP40-soluble protein abundance (concentration: 0.1mM) of 0.989 ± 0.041, an NP40-soluble protein abundance (concentration: 0.5mM) of 0.952 ± 0.022 and an NP40-soluble protein abundance (concentration: 1mM) of 0.949 ± 0.027. It also gave an NP40-soluble protein abundance (concentration: 2mM) of 0.943 ± 0.015, an NP40-soluble protein abundance (concentration: 4mM) of 0.946 ± 0.041 and an NP40-soluble protein abundance (concentration: 6mM) of 0.899 ± 0.026. It also gave an NP40-soluble protein abundance (concentration: 8mM) of 0.871 ± 0.07 and an NP40-soluble protein abundance (concentration: 10mM) of 0.916 ± 0.055.

CCDC25 (UniProt Q86WR0) was tested, and the NP40-soluble protein abundance (concentration: 0.1mM) was 0.954 ± 0.079, the NP40-soluble protein abundance (concentration: 0.5mM) was 0.939 ± 0.057 and the NP40-soluble protein abundance (concentration: 1mM) was 0.892 ± 0.051. It also gave an NP40-soluble protein abundance (concentration: 2mM) of 0.842 ± 0.071, an NP40-soluble protein abundance (concentration: 4mM) of 0.855 ± 0.1 and an NP40-soluble protein abundance (concentration: 6mM) of 0.842 ± 0.084. It also gave an NP40-soluble protein abundance (concentration: 8mM) of 0.876 ± 0.059 and an NP40-soluble protein abundance (concentration: 10mM) of 0.863 ± 0.068.

— the supplement of paper PMC6411743
